Bioassay records deposited in PubChem by The Scripps Research Institute Molecular Screening Center.
Only some compounds are listed: those with a hit (about 3.4% of all), similar ones and a draw of the others.
TEAD-YAP block: TEAD-YAP interaction inhibition; actives 1.4% (n = 640,000); HEK-TIYL cells, TEAD-Gal4/YAP UAS-luciferase luminescence; inhibition, % at 9.12 µM; AID 1259422; in the data active = inhibition above about 32%;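 note: 0% = median of test compound wells and 100% = reference inhibitor wells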
FBW7 act: activators of human E3 ligase FBW7; Q969H0; AlphaScreen FBW7–phospho-cyclin E peptide binding, activator screen; normalized activity (activation), % at 26.1 µM; actives 0.13% (n = 650,000); in the data active = normalized activity above about 1.9%;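 note: purified mutant Fbw7 with reduced substrate affinity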
MITF inh: blocks human microphthalmia-associated transcription factor; O75030; AlphaScreen MITF homodimerization, bead proximity signal; inhibition, % at 2.6 µM; actives 0.91% (n = 650,000); AID 1259374; in the data active = inhibition above about 50%;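 note: 0% = vehicle wells with protein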
GPR151 ag: activates the human receptor GPR151; activation, % at 11.2 µM; PathHunter beta-arrestin GPR151 cells, luminescence; actives 1% (n = 650,000); in the data active = activation above about 4.9%;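 note: 0% = median of compound wells and 100% = cells with positive control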
Target sequence (Q8TDV0 whole entry, looked up): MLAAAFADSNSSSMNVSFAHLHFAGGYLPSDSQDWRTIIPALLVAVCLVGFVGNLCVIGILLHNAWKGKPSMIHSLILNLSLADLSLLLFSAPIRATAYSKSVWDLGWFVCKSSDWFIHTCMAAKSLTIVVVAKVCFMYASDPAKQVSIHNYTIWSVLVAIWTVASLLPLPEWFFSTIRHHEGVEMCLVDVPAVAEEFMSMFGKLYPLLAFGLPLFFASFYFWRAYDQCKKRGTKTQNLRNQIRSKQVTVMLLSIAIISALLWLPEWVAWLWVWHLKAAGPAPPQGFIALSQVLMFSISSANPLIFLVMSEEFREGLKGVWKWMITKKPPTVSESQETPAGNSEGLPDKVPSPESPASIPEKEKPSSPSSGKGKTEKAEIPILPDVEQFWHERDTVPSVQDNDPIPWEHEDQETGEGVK
GPR151 conf act: human GPR151 activation, confirmation screen | shares compounds with GPR151 ag | GPR151 PathHunter beta-arrestin cells, luminescence, 90 min; % of EA-reagent control over plate median | activation, % at 11.2 µM | 6,700 tested, under 10 active | AID 1508609;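 active = mean percent activation across replicates above the confirmation screen cutoff of 4.91%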
GPR119 ag: activates human GPR119 in a GPR151 counter-screen. shares compounds with GPR151 ag. GPR119 PathHunter beta-arrestin cells, luminescence, 90 min; 0 = compound-well median, 100 = enzyme-acceptor control. activation, % at 11.2 µM. actives 0.3% (n = 6,700);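 active = mean percent activation in the counterscreen above 29.09%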;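 note: counterscreen on off-target GPR119 to flag nonselective hits from the GPR151 activator screen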
An asterisk follows results filed as active; . = not tested or not shown; ! = not active in a repeat.

SMILES	TEAD-YAP block	FBW7 act	MITF inh	GPR151 ag	GPR151 conf act	GPR119 ag
Clc1ccc(C2C3=C(Nc4ncnn42)c2ccccc2CCC3)cc1 (centres undefined)	-6	0	-3	6.0*	0	4
COc1cccc(CN2CCN(C(=O)c3cccc(Cl)c3)CC2)c1OC	-6	0	45	0	.	.
CC1CN(C(=O)CCC(=O)NC2CCCC2)c2ccccc2O1 (centres undefined)	-6	0	5	5.1*	0	-2
O=C(NC1c2ccccc2Oc2ccccc21)c1ccncc1	-6	0	4	-1	.	.
CC(=O)NC1=NC(=O)/C(=C/c2ccc(-c3ccc(C)c(Cl)c3)o2)S1	-1	0	-6	5.3*	1	7
O=C(c1nc2sccn2c1CNCC(c1cccnc1)N1CCOCC1)N1CCCC1 (centres undefined)	13	0	6	9.8*	0	-1
N#Cc1ccc(NN2C(=O)c3ccccc3C2=O)c([N+](=O)[O-])c1	9	0	0	1	.	.
Cc1cccc(OCC(=O)Nc2cccc(C(=O)O)c2C)c1	-10	0	-7	6.0*	0	5
Cn1nc(CN)c2ccccc2c1=O	11	0	0	-3	.	.
C=CCN(C#N)c1nc(OC)nc(N2CCCC2)n1	-2	0	10	14*	1	7
COC(=O)c1c(NC(=O)c2ccc(C)cc2)sc2c1CCCC2	4	0	1	6.5*	0	14
OCC1CCCN1c1cc(Nc2ccc(N3CCOCC3)cc2)ncn1 (centres undefined)	-7	0	10	-2	.	.
Cc1c(C(=O)N2CCN(c3ccccc3Cl)CC2)nnn1-c1nc2c(s1)CCCC2	1	0	-6	9.4*	1	-3
COc1ccc(C2C=C(c3ccc(Cl)cc3)Nc3nnnn32)cc1OC (centres undefined)	1	0	9	-1	.	.
Cc1cc(C)nc(NNS(=O)(=O)c2ccc(Cl)cc2)n1	0	0	4	5.9*	2	7
COc1cc2c(cc1OC)[C@@H](c1ccccc1)CN(C)CC2	2	0	24	7.5*	0	-8
CCCC(=O)n1nc(NCc2ccccc2)nc1NCc1ccccc1	-9	0	11	6.9*	0	-6
COC(=O)c1c(C)oc2ccc(N(C(=O)c3ccncc3)S(=O)(=O)c3ccc(Cl)cc3)cc12	4	0	12	2	.	.
CCN(CC)c1ccc(C=C2C(=O)N(C)C(=O)N(C)C2=O)c(OC)c1	4	0	13	0	.	.
COc1ccc(CNC(=O)CCCn2c(=O)[nH]c3ccccc3c2=O)cc1	-3	0	-9	7.0*	0	-2
CCc1ccccc1NS(=O)(=O)c1ccc2oc(=O)ccc2c1	8	0	8	13*	0	7
Cc1ccc(S(=O)(=O)N(c2c(C)cc(C)nc2Cl)S(=O)(=O)c2ccc(C)cc2)cc1	-4	0	-1	0	.	.
CC(=O)c1ccc(NC(=O)CN2CCCc3ccccc32)cc1	5	0	-3	0	.	.
CCOc1cc(/C=N\NC(=O)c2ccc(N)cc2)ccc1OCc1ccccc1	-1	0	7	2	.	.
Cc1ncc([N+](=O)[O-])n1S(=O)(=O)c1ccccc1	11	0	11	0	.	.
COc1cc(NC(=O)CS(=O)(=O)c2ccc(C)cc2)cc(OC)c1OC	2	0	13	6.0*	0	-9
CN(C(=O)CC1C(=O)NCCN1CC(C)(C)C)C1CC(C)(C)NC(C)(C)C1 (centres undefined)	-4	0	11	0	.	.
CC(=O)Nc1ccccc1NC(=O)c1cc([N+](=O)[O-])ccc1Cl	3	0	-4	1	.	.
C=CCSc1ncccc1C(=O)NC(C)C	-8	1	9	-1	.	.
